Measured values as given in the antibiotic and cytotoxicity screens of Wong et al. (2023).
Screen size: about 39,000 compounds; about 3,300 (8.5%) were called active. The sample holds actives, similar compounds and a random draw of the others, so the mix is not that of the screen.

The compounds below were run on HepG2 (assay: cytotoxicity call (relative viability < 0.9)). Conditions: 10 µM.
With `C[C@@H]1CN([C@@H](C)CO)C(=O)c2cc(NC(=O)Nc3ccc(C(F)(F)F)cc3)ccc2O[C@H]1CN(C)Cc1ccc(Cl)c(Cl)c1` the cytotoxicity call was “inactive”.
For `C[C@@H]1CN([C@@H](C)CO)C(=O)c2cc(NC(=O)Nc3ccc(C(F)(F)F)cc3)ccc2O[C@@H]1CN(C)Cc1ccc(C(=O)O)cc1`, the cytotoxicity call was “inactive”.
With `C[C@@H]1CN([C@H](C)CO)C(=O)c2cc(NC(=O)Nc3ccc4c(c3)OCO4)ccc2O[C@@H](C)CCCCO[C@@H]1CN(C)S(=O)(=O)c1ccc(F)cc1` the cytotoxicity call was “inactive”.
For `C[C@@H]1CN([C@@H](C)CO)C(=O)c2cc(NS(=O)(=O)c3ccc(Cl)cc3)ccc2O[C@@H]1CN(C)Cc1ccc(C(F)(F)F)cc1`, the cytotoxicity call was “active”.
`COC(=O)C[C@@H]1CC[C@@H]2[C@H](COC[C@@H](O)CN2S(=O)(=O)c2cn(C)cn2)O1` was tested, and the cytotoxicity call was “inactive”.
In the case of `O=C(C[C@H]1C=C[C@@H](NS(=O)(=O)c2ccc(F)cc2)[C@@H](CO)O1)NCc1ccc(Cl)c(Cl)c1`, the cytotoxicity call is reported as “inactive”.
With `Cc1ccc(Nc2c(-c3ccccc3)nc3ccccn23)cc1` the cytotoxicity call was “inactive”.
`C[C@@H]1CN([C@H](C)CO)C(=O)Cc2cc(NC(=O)CCCCCC(=O)Nc3ccccc3N)ccc2O[C@H]1CN(C)Cc1ccc(-c2ccccc2)cc1` was tested, and the cytotoxicity call was “inactive”.
For `C[C@H](CO)N1C[C@H](C)[C@H](CN(C)Cc2ccncc2)Oc2c(NC(=O)c3cnccn3)cccc2C1=O`, the cytotoxicity call was “inactive”.
`C[C@H]1CN([C@@H](C)CO)C(=O)c2cccc(NC(=O)c3ccc(-c4nccs4)cc3)c2O[C@@H]1CN(C)Cc1ccc2c(c1)OCO2` was tested, and the cytotoxicity call was “inactive”.
With `C[C@@H]1CN([C@H](C)CO)C(=O)c2cccc(NC(=O)c3cnccn3)c2O[C@H]1CN(C)S(C)(=O)=O` the cytotoxicity call was “inactive”.
In the case of `C[C@@H]1CCCCO[C@@H](CN(C)C(=O)c2ccncc2)[C@@H](C)CN([C@H](C)CO)C(=O)c2cc(NC(=O)NC3CCCCC3)ccc2O1`, the cytotoxicity call is reported as “inactive”.
`C[C@@H]1CN([C@H](C)CO)C(=O)Cc2cc(NS(C)(=O)=O)ccc2O[C@@H]1CN(C)Cc1ccc(C(F)(F)F)cc1` was tested, and the cytotoxicity call was “inactive”.
In the case of `COc1ccc2c(c1)OCC(Cc1ccc(OC)c(OC)c1)C2=O` (configuration not stated), the cytotoxicity call is reported as “active”.
With `Cc1ccccc1S(=O)(=O)N(C)C[C@@H]1Oc2ccc(NC(=O)Nc3cccc(C(F)(F)F)c3)cc2CC(=O)N([C@@H](C)CO)C[C@@H]1C` the cytotoxicity call was “inactive”.
In the case of `COc1ccccc1CNC(=O)C[C@@H]1C[C@H]2c3cc(NC(=O)C4CCOCC4)ccc3O[C@H]2[C@H](CO)O1`, the cytotoxicity call is reported as “inactive”.
With `CC(C)NC(=O)Nc1ccc2c(c1)C(=O)N([C@@H](C)CO)C[C@H](C)[C@@H](CN(C)Cc1ccc(C(F)(F)F)cc1)OCCCC[C@@H](C)O2` the cytotoxicity call was “active”.
With `O=C(C[C@@H]1CC[C@@H]2[C@H](COC[C@H](O)CN2S(=O)(=O)c2ccc(Cl)cc2)O1)N1CCc2ccccc2C1` the cytotoxicity call was “inactive”.
For `OC[C@H]1O[C@H](n2cnc3cncnc32)[C@@H](O)[C@@H]1O`, the cytotoxicity call was “active”.
`C[C@H]1CN([C@@H](C)CO)C(=O)c2cc(NS(=O)(=O)c3ccccc3)ccc2O[C@@H]1CN(C)Cc1ccc(-c2ccccc2)cc1` was tested, and the cytotoxicity call was “inactive”.
With `COCC#Cc1ccc([C@H]2[C@@H](CO)N3C(=O)CN(C(=O)C4CCOCC4)C[C@H]23)cc1` the cytotoxicity call was “inactive”.
With `C[C@H](CO)N1C[C@H](C)[C@@H](CN(C)C)Oc2ccc(NS(=O)(=O)c3ccc(Cl)cc3)cc2CC1=O` the cytotoxicity call was “inactive”.
In the case of `CCCN(C)C[C@@H]1OCCCC[C@@H](C)Oc2ccc(NC(=O)CCC(F)(F)F)cc2C(=O)N([C@H](C)CO)C[C@@H]1C`, the cytotoxicity call is reported as “inactive”.
`C[C@@H]1CN([C@@H](C)CO)C(=O)c2cc(NC(=O)Nc3ccc4c(c3)OCO4)ccc2O[C@@H]1CN(C)S(C)(=O)=O` was tested, and the cytotoxicity call was “inactive”.
In the case of `C[C@@H]1CN([C@@H](C)CO)C(=O)CCCn2nncc2CO[C@@H]1CN(C)C(=O)Nc1ccc(N2CCCCC2)cc1`, the cytotoxicity call is reported as “inactive”.
With `C[C@H]1CN([C@@H](C)CO)C(=O)c2cc(C#Cc3ccccc3F)cnc2O[C@@H]1CN(C)C(=O)c1ccc2c(c1)OCO2` the cytotoxicity call was “inactive”.
With `COC(=O)C1=C(C#N)NC(C)=C(C(=O)OC(C)C)C1c1cccc([N+](=O)[O-])c1` (configuration not stated) the cytotoxicity call was “active”.
`C[C@@H]1CN([C@H](C)CO)C(=O)c2cc(NC(=O)Nc3cccc4ccccc34)ccc2O[C@@H]1CN(C)Cc1ccccc1` was tested, and the cytotoxicity call was “active”.
In the case of `CN(C)C(=O)C[C@@H]1C=C[C@H](NC(=O)C2CC2)[C@@H](CO)O1`, the cytotoxicity call is reported as “inactive”.
For `COc1ccc(S(=O)(=O)N(C)C[C@H]2Oc3c(cccc3N(C)C)C(=O)N([C@@H](C)CO)C[C@@H]2C)cc1`, the cytotoxicity call was “inactive”.
For `C[C@H](CO)N1C[C@H](C)[C@H](CN(C)CC2CCCCC2)OCCCC[C@H](C)Oc2ccc(NS(=O)(=O)c3ccc(F)cc3)cc2C1=O`, the cytotoxicity call was “active”.
With `O=C(C[C@@H]1CC[C@@H]2[C@H](COC[C@@H](O)CN2S(=O)(=O)c2cccc(Cl)c2)O1)NC1Cc2ccccc2C1` the cytotoxicity call was “inactive”.
With `CC(=O)OCCn1c(=O)[nH]c(=O)c2nsnc21` the cytotoxicity call was “inactive”.
`C[C@@H]1CCCCO[C@H](CN(C)C(=O)CCC(F)(F)F)[C@@H](C)CN([C@H](C)CO)C(=O)c2cc(NC(=O)NC3CCCCC3)ccc2O1` was tested, and the cytotoxicity call was “inactive”.
With `C[C@@H]1CCCCO[C@H](CN(C)S(=O)(=O)c2ccc(F)cc2)[C@H](C)CN([C@@H](C)CO)C(=O)c2cc(NC(=O)CCC(F)(F)F)ccc2O1` the cytotoxicity call was “inactive”.
`Cc1ccc(S(=O)(=O)N(C)C[C@@H]2Oc3ncc(C#CC4(O)CCCC4)cc3C(=O)N([C@@H](C)CO)C[C@H]2C)cc1` was tested, and the cytotoxicity call was “inactive”.
With `C[C@H](CO)N1C[C@H](C)[C@@H](CN(C)S(=O)(=O)c2ccc(F)cc2)Oc2c(NC(=O)C3CC3)cccc2C1=O` the cytotoxicity call was “inactive”.
`O=C(Nc1cccc2cccnc12)[C@@H]1[C@H](c2ccc3ccccc3c2)CC(=O)N1C(=O)OCc1ccccc1` was tested, and the cytotoxicity call was “inactive”.
With `C[C@@H]1CCCCO[C@@H](CN(C)S(=O)(=O)c2ccc(F)cc2)[C@@H](C)CN([C@@H](C)CO)C(=O)c2cc(NC(=O)Cc3ccccc3)ccc2O1` the cytotoxicity call was “active”.
`C[C@H]1CCCCO[C@H](CN(C)Cc2ccc(C(=O)O)cc2)[C@@H](C)CN([C@@H](C)CO)C(=O)c2cc(NC(=O)Nc3ccc(C(F)(F)F)cc3)ccc2O1` was tested, and the cytotoxicity call was “inactive”.
`C[C@@H]1CCCCO[C@H](CN(C)Cc2ccc(Cl)c(Cl)c2)[C@@H](C)CN([C@H](C)CO)C(=O)c2cc(NC(=O)Nc3ccc(F)cc3)ccc2O1` was tested, and the cytotoxicity call was “active”.
For `C[C@H](CO)N1C[C@H](C)[C@@H](CN(C)Cc2ccc(Oc3ccccc3)cc2)Oc2c(NS(=O)(=O)c3ccc(F)cc3)cccc2C1=O`, the cytotoxicity call was “inactive”.
For `Cc1cc(CCC[C@H](CC(=O)NO)C(=O)N[C@H](C(=O)N[C@H](C)c2ccccc2)C(C)(C)C)ccc1-c1ccccc1`, the cytotoxicity call was “active”.
`Cc1nc2c(cc1C(=O)NN)c(=O)n(C)c(=O)n2C` was tested, and the cytotoxicity call was “inactive”.
For `C[C@@H]1CN([C@@H](C)CO)C(=O)c2cccc(NC(=O)C3CCCCC3)c2O[C@@H]1CN(C)Cc1ccc(C(=O)Nc2ccccc2N)cc1`, the cytotoxicity call was “active”.
For `C[C@H]1CCCCO[C@@H](CN(C)Cc2ccc(C(F)(F)F)cc2)[C@@H](C)CN([C@@H](C)CO)C(=O)c2cc(NS(=O)(=O)c3ccccc3)ccc2O1`, the cytotoxicity call was “inactive”.
With `COc1cc(C(=O)NS(=O)(=O)c2ccccc2C)ccc1Cc1cn(C)c2ccc(NC(=O)OC3CCCC3)cc12` the cytotoxicity call was “inactive”.
For `C[C@@H]1CCCCO[C@@H](CN(C)Cc2ccc(Cl)c(Cl)c2)[C@@H](C)CN([C@@H](C)CO)C(=O)c2cc(NC(=O)CCC(F)(F)F)ccc2O1`, the cytotoxicity call was “active”.
`Cc1ccc(S(=O)(=O)Nc2ccc3c(c2)CC(=O)N([C@@H](C)CO)C[C@H](C)[C@H](CN(C)Cc2ccc(-c4ccccc4)cc2)O3)cc1` was tested, and the cytotoxicity call was “inactive”.
In the case of `CCC(=O)N[C@@H]1C=C[C@H](CC(=O)OC)O[C@@H]1CO`, the cytotoxicity call is reported as “inactive”.
For `O=C(C[C@H]1CC[C@H](NS(=O)(=O)c2ccc(F)cc2)[C@@H](CO)O1)NCc1ccc(Cl)c(Cl)c1`, the cytotoxicity call was “inactive”.
With `CC(C)C[C@@H]1NC(=O)[C@@H](C(C)C)NC(=O)[C@@H]2CCCN2C(=O)[C@@H](CC(=O)O)NC(=O)[C@@H](Cc2c[nH]c3ccccc23)NC1=O` the cytotoxicity call was “inactive”.
`COc1ccc(S(=O)(=O)Nc2ccc3c(c2)C(=O)N([C@H](C)CO)C[C@@H](C)[C@@H](CN(C)CC2CC2)O3)cc1` was tested, and the cytotoxicity call was “inactive”.
`O=C(Nc1ccc(C(F)(F)F)cc1)Nc1ccc2c(c1)[C@H]1C[C@@H](CC(=O)N3CCc4ccccc4C3)O[C@H](CO)[C@H]1O2` was tested, and the cytotoxicity call was “active”.
`COc1ccc(S(=O)(=O)Nc2ccc3c(c2)CC(=O)N([C@H](C)CO)C[C@H](C)[C@@H](CN(C)Cc2ccc(-c4ccccc4)cc2)O3)cc1` was tested, and the cytotoxicity call was “inactive”.
For `C[C@@H]1CN([C@@H](C)CO)C(=O)c2cc(NC(=O)Nc3cccc4ccccc34)ccc2O[C@@H](C)CCCCO[C@H]1CN(C)Cc1ccc(C(F)(F)F)cc1`, the cytotoxicity call was “inactive”.
In the case of `CC(C)NC(=O)Nc1ccc2c(c1)C(=O)N([C@H](C)CO)C[C@@H](C)[C@@H](CN(C)CC1CCCCC1)OCCCC[C@@H](C)O2`, the cytotoxicity call is reported as “inactive”.
For `C[C@@H]1CN([C@@H](C)CO)S(=O)(=O)c2ccc(C#CCN(C)C)cc2O[C@H]1CN(C)Cc1ccccn1`, the cytotoxicity call was “inactive”.
For `COc1ccc([C@@H]2CC=CC[C@H](C)Oc3ccccc3C(=O)N(C)[C@@H](Cc3ccccc3)C(=O)N2)c(OC)c1`, the cytotoxicity call was “inactive”.
With `O=C(Nc1ccc(C(F)(F)F)cc1)Nc1ccc2c(c1)[C@H]1C[C@@H](CC(=O)N3CCc4ccccc4C3)O[C@@H](CO)[C@H]1O2` the cytotoxicity call was “inactive”.
With `Cc1cc(OCc2nnc(SC3CCCC3)n2-c2cccnc2)ccc1-c1ccc(S(C)(=O)=O)cc1` the cytotoxicity call was “active”.
In the case of `C[C@@H]1CN([C@@H](C)CO)C(=O)c2cc(C#CC3CC3)cnc2O[C@@H]1CN(C)S(=O)(=O)c1cccc(F)c1`, the cytotoxicity call is reported as “inactive”.
`C=CC1=C(C)c2cc3[nH]c(cc4nc(cc5[nH]c(cc1n2)c(C)c5CCC(=O)O)C(CCC(=O)O)=C4C)c(C)c3C=C` was tested, and the cytotoxicity call was “active”.
For `Cc1noc(C)c1S(=O)(=O)Nc1ccc2c(c1)C(=O)N([C@@H](C)CO)C[C@H](C)[C@H](CN(C)C(=O)Nc1ccc(C(F)(F)F)cc1)OCCCC[C@H](C)O2`, the cytotoxicity call was “inactive”.
`C[C@@H]1CN([C@@H](C)CO)S(=O)(=O)c2ccc(C#CCN(C)C)cc2O[C@H]1CN(C)Cc1ccc(F)cc1` was tested, and the cytotoxicity call was “inactive”.
In the case of `COc1ccc(CNC(=O)C[C@H]2C[C@H]3c4cc(NS(=O)(=O)c5ccc(F)cc5)ccc4O[C@H]3[C@H](CO)O2)cc1`, the cytotoxicity call is reported as “inactive”.
In the case of `C[C@H]1CN([C@@H](C)CO)C(=O)c2cc(NS(=O)(=O)c3ccccc3)ccc2O[C@@H]1CN(C)S(C)(=O)=O`, the cytotoxicity call is reported as “active”.
